Reference: paper PMC7862700, “An all-to-all approach to the identification of sequence-specific readers for epigenetic DNA modifications on cytosine”

Tests used:
Assay in all cases: DAPPL (digital affinity profiling via proximity ligation, sequencing); 10 mM Tris-HCl pH 7.5, 50 mM NaCl, 1 mM DTT, 4% glycerol, room temperature, 30 min; GST-TFs on glutathione beads, 16-mer random dsDNA library, 0.1% formaldehyde crosslink after washing; high values mean tight binding
Settings in all cases: protein: recombinant; tags: N-terminal GST; dsDNA, one strand shown
[1] = molecular target: T1, FLI1 (Homo sapiens, UniProt Q01543 1-452)
T1 sequence: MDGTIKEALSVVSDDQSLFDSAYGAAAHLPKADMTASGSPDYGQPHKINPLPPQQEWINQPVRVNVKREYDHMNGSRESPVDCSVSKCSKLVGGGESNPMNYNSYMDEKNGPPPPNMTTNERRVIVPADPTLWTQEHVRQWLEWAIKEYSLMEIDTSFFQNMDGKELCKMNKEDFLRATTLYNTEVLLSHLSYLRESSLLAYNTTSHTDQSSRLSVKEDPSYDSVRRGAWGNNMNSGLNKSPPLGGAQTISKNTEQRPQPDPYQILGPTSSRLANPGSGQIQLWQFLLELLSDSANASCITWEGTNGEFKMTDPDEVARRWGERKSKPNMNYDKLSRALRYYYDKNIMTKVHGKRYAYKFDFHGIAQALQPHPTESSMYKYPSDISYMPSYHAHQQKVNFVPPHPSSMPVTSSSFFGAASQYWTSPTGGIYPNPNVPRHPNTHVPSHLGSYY
Method in brief: (§1)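 Pools were built from human transcription factors expressed in yeast as GST fusions, captured on glutathione beads and DNA-barcoded, along with a tag-only sample. Incubation with 200 nmole of a 16-mer random double-stranded DNA library lasted 30 min at room temperature in Tris/NaCl/DTT/glycerol buffer, and was followed by washing, 0.1% formaldehyde crosslinking, proximity ligation, PCR amplification and Illumina NextSeq500 sequencing. Binding signal is the quotient of each hexamer's read frequency for a factor and its frequency for the tag-only sample.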

[2] = molecular target: T2, ELK1 (Homo sapiens, UniProt P19419 1-428)
T2 sequence: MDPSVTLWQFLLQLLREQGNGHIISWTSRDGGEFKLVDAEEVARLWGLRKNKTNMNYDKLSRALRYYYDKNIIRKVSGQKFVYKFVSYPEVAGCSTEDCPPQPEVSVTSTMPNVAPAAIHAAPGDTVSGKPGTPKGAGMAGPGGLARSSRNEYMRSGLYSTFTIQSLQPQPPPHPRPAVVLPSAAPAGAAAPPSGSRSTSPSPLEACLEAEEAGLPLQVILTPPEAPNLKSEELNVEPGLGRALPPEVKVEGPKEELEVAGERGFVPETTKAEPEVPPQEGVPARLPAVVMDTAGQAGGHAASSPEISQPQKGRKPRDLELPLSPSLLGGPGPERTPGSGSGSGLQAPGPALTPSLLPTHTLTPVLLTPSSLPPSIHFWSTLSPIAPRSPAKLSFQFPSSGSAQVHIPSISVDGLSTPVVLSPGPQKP
Method in brief: as §1

[3] = molecular target: T3, GABPA (Homo sapiens, UniProt Q06546 1-454)
T3 sequence: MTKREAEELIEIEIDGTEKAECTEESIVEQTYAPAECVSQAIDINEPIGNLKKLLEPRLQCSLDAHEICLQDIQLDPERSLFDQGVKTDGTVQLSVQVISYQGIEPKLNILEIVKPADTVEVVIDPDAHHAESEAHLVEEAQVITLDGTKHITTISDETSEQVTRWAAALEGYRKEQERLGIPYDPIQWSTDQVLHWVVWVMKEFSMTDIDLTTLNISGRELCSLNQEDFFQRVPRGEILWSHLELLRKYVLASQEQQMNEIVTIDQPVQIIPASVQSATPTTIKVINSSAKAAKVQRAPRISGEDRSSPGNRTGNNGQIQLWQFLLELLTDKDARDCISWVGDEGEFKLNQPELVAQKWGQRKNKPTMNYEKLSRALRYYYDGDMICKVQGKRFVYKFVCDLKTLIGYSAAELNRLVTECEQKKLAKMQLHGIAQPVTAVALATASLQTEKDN
Method in brief: as §1

[4] = molecular target: T4, ERG (Homo sapiens, UniProt P11308 1-479)
T4 sequence: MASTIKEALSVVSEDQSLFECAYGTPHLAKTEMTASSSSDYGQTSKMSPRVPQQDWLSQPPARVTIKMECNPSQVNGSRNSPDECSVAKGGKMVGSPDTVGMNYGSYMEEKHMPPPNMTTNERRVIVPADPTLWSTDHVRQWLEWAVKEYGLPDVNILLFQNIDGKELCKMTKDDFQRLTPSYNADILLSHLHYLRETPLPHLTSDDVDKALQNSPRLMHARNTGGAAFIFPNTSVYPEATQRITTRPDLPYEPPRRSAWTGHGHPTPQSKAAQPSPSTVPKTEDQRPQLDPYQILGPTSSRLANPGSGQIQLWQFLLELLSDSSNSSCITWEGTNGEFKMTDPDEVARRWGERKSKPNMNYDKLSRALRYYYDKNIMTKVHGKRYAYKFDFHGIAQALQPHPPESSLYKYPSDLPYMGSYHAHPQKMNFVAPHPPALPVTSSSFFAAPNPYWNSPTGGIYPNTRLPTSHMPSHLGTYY
Method in brief: as §1

[5] = molecular target: ELF1 (Homo sapiens, UniProt P32519 1-619)
Chain of ELF1 (P32519 whole entry): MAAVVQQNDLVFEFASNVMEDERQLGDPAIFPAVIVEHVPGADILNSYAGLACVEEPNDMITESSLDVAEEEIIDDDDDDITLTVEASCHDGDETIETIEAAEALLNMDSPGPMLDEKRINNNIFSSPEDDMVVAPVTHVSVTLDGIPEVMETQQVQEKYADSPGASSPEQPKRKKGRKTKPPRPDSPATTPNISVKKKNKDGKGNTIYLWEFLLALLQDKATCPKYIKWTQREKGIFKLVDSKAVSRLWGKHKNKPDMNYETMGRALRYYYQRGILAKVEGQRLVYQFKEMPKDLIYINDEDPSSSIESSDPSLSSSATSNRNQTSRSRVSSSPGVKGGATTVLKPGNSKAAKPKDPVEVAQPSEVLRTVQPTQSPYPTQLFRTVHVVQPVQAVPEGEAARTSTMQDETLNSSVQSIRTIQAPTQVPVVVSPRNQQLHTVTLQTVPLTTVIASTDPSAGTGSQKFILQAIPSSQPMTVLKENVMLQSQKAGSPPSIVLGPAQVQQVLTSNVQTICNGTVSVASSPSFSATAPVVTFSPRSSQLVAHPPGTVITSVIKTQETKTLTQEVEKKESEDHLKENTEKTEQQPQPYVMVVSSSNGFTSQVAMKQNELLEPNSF
Method in brief: as §1

[6] = molecular target: T5, EHF (Homo sapiens, UniProt Q9NZC4 1-300)
T5 sequence: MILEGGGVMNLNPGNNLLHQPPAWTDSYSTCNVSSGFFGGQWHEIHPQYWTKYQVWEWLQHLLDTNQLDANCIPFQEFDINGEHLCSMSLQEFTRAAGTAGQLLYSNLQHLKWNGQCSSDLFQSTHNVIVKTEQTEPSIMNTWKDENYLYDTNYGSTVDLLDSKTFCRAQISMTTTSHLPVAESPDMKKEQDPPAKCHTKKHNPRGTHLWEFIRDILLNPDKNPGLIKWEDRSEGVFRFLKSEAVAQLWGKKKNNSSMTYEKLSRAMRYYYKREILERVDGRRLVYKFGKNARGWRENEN
Method in brief: as §1

[7] = molecular target: SPI1 (Homo sapiens, UniProt P17947 1-270)
Method in brief: as §1

[8] = molecular target: SPIB (Homo sapiens, UniProt Q01892 1-262)
Chain of SPIB (Q01892 whole entry): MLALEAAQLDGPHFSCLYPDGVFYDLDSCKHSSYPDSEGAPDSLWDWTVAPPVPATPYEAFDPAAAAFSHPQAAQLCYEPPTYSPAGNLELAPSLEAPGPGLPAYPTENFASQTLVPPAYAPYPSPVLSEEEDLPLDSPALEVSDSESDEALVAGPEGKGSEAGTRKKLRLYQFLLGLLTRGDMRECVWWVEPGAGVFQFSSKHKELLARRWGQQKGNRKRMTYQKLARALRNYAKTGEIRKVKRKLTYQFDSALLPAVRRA
Method in brief: as §1

[9] = molecular target: T6, ELK3 (Homo sapiens, UniProt P41970 1-407)
T6 sequence: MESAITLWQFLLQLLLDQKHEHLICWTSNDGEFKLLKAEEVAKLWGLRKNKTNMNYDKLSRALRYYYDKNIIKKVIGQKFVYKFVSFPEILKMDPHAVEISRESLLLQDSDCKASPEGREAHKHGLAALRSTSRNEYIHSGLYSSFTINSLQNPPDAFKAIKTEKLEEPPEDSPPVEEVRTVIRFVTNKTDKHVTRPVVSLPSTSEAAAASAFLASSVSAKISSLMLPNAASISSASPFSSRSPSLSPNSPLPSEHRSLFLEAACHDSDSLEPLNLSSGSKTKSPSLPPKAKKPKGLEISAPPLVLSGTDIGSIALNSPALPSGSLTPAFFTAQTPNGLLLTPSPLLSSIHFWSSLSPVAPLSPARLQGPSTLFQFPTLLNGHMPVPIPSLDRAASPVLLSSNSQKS
Method in brief: as §1

TTAAAT
binding signal [1]: 1.17 fold enrichment (6-mer frequency, TF over GST control)
binding signal [2]: 1.11 fold enrichment (6-mer frequency, TF over GST control)
binding signal [3]: 1.1 fold enrichment (6-mer frequency, TF over GST control)
binding signal [4]: 1.11 fold enrichment (6-mer frequency, TF over GST control)
binding signal [5]: 1.19 fold enrichment (6-mer frequency, TF over GST control)
binding signal [6]: 1.14 fold enrichment (6-mer frequency, TF over GST control)
binding signal [7]: 1.12 fold enrichment (6-mer frequency, TF over GST control)
binding signal [8]: 1.13 fold enrichment (6-mer frequency, TF over GST control)
binding signal [9]: 1.25 fold enrichment (6-mer frequency, TF over GST control)
